The text below walks through data of the supplement of paper PMC10849652.

The full data set covers some 8,800 targets. This sample favours those with a hit. About 0.5% of all pairs of compound and target were hits. Unmarked numbers belong to inactive results.

Chain of UniProt Q96L91 (Q96L91 whole entry, looked up): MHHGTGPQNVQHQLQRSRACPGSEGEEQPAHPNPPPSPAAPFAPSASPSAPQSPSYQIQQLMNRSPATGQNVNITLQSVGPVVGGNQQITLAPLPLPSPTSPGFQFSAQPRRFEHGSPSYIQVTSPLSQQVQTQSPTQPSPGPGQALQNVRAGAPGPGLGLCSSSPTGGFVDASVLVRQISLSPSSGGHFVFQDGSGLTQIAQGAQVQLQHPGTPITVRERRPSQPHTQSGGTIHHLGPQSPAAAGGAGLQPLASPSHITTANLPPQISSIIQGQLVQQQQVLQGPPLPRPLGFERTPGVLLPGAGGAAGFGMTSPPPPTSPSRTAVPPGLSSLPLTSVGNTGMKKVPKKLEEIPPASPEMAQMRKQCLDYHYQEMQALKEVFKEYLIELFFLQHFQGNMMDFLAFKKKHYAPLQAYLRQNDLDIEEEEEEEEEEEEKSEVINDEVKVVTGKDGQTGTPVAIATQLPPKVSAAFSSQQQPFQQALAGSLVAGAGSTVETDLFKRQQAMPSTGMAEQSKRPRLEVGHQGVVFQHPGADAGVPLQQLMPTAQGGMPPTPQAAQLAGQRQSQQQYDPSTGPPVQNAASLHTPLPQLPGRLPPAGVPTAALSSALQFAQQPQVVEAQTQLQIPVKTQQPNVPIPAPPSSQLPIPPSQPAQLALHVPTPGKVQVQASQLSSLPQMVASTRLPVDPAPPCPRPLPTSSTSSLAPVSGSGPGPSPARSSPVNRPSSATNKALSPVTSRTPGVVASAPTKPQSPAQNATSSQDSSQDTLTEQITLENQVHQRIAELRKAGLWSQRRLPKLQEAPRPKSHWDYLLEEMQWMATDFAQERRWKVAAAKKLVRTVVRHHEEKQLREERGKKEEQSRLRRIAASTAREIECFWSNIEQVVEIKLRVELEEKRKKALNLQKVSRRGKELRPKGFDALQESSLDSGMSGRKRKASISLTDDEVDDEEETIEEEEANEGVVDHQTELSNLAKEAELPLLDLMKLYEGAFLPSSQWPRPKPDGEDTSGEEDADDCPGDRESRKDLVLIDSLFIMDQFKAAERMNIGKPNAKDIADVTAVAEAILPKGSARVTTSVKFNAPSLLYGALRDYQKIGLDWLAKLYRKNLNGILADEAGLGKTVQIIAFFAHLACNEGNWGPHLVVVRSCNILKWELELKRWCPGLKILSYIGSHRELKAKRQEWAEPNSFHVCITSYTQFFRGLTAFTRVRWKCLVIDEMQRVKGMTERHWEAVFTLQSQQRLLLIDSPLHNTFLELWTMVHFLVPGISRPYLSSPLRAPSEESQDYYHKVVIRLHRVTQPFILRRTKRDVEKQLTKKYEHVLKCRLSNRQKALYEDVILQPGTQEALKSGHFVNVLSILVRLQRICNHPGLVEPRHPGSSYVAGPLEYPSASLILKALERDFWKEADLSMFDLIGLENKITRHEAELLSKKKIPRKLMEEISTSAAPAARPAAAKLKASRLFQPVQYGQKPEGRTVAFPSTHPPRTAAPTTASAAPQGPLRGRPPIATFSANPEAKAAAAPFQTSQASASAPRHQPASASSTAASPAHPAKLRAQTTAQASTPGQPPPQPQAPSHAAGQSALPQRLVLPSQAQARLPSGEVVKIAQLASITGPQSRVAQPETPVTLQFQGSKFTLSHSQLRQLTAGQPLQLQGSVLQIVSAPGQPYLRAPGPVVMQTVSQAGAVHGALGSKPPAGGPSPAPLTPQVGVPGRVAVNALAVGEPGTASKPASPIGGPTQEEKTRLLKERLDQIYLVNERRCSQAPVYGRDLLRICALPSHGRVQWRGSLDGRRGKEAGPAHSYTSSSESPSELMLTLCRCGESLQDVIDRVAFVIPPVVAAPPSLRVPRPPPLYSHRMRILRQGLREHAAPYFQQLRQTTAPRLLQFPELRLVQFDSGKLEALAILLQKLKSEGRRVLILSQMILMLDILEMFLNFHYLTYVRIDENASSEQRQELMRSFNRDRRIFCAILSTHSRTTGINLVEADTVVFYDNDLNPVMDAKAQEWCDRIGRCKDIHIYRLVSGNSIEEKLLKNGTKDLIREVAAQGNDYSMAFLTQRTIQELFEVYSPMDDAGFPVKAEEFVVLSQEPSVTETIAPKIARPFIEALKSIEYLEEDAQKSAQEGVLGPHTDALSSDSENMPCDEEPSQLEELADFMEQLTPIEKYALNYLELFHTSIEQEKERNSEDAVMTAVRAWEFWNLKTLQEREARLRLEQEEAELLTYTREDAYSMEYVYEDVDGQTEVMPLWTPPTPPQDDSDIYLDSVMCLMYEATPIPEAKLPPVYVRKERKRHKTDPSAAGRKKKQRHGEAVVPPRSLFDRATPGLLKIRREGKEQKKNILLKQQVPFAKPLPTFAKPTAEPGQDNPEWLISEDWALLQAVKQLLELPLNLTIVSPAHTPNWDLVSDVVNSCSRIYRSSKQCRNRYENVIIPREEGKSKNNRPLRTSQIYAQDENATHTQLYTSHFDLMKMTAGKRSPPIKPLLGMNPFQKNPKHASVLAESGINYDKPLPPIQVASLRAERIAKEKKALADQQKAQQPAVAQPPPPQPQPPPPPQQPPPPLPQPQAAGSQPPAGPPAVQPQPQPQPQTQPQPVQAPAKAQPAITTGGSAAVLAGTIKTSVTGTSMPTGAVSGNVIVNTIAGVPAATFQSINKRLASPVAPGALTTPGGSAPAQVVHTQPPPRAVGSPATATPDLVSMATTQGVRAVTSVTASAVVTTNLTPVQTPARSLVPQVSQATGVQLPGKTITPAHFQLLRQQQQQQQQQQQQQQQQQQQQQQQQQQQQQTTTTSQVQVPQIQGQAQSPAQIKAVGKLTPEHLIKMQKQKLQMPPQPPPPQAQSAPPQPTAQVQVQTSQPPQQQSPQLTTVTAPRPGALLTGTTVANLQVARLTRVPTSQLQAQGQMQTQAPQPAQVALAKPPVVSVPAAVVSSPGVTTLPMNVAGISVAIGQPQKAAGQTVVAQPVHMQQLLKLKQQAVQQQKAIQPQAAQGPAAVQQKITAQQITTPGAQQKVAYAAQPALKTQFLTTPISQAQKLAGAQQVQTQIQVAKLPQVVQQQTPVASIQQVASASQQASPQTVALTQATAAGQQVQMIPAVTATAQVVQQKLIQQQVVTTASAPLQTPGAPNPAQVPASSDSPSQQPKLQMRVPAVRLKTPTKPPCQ
Chain of UniProt P54852 (P54852 whole entry, looked up): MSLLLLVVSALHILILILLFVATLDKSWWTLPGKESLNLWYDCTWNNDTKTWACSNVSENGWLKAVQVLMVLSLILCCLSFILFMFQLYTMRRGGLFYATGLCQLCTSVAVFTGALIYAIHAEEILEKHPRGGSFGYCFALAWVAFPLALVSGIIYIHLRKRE
Chain of UniProt Q8NFI3 (Q8NFI3 whole entry, looked up): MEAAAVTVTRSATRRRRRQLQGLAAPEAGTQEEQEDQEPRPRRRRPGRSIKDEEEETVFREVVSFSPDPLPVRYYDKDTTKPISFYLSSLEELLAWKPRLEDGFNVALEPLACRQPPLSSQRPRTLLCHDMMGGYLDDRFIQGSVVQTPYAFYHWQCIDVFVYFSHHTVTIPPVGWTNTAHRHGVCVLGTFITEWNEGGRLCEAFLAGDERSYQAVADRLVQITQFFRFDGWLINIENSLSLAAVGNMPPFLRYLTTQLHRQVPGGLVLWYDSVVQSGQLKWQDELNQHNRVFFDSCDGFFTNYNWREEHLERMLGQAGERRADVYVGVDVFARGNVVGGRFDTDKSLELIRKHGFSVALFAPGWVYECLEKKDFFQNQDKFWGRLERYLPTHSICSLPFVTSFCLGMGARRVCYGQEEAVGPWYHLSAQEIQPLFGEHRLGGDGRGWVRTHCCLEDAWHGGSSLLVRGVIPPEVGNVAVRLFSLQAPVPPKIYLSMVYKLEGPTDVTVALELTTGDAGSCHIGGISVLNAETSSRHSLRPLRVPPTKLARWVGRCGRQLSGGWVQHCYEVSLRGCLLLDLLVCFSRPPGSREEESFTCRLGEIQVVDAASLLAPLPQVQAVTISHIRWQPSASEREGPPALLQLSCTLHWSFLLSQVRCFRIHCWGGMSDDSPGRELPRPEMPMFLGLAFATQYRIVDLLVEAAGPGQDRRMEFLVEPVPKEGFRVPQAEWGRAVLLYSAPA
Chain of UniProt Q96G46 (Q96G46 whole entry, looked up): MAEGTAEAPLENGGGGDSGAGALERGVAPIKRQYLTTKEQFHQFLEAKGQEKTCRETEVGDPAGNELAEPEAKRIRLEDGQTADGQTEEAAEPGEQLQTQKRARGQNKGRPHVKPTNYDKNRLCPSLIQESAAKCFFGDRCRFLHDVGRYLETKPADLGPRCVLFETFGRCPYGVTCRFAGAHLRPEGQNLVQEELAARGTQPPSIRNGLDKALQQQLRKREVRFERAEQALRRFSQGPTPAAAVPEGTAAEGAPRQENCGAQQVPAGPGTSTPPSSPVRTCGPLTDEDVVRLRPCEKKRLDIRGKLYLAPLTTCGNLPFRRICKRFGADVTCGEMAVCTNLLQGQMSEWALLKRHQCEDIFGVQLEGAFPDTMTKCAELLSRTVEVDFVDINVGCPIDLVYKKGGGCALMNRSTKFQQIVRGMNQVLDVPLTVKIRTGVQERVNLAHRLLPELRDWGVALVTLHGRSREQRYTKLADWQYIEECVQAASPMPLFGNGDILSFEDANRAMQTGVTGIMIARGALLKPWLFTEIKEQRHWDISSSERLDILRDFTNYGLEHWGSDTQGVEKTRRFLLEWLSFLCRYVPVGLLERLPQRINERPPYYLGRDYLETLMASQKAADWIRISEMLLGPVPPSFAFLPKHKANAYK
Chain of UniProt Q8N5C7 (Q8N5C7 whole entry, looked up): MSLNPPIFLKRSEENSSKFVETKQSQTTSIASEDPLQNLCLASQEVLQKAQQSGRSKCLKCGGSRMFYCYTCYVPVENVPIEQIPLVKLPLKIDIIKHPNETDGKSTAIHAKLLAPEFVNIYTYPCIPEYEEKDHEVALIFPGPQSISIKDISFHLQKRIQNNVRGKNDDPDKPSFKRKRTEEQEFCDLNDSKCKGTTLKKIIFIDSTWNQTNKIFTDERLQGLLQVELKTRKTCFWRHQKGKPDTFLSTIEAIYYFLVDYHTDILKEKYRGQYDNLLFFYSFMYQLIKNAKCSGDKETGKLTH

Compound in this assay: c1cn2cc(-c3ccc4cn[nH]c4c3)nc(Nc3ccc(N4CCOCC4)cc3)c2n1 [entospletinib]
Description: log2 fold change, soluble protein after heating vs DMSO (PISA); higher = thermal stabilisation; K562 lysate, 10 uM; active = over 0.2 and 3.5 SD of the protein, either way, in both replicates (recomputed). In a few lines: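 K562 pellets were dounce-homogenised in PBS pH 7.4 containing 1 mM MgCl2, and the crude extract, at 1 mg/mL protein, was exposed to 10 μM compound for 30 min. Aliquots were heated for 3 min across 48°C-58°C, pooled, brought to 0.5% NP-40 at 4°C and spun at 21,000xg for 90 min, with the supernatant taken as soluble protein. TMTpro 16plex LC-MS/MS with equalised channel sums quantified that protein. Values are log-two fold changes in thermal stability relative to solvent controls, taken from duplicates.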
As for EXOC1 (UniProt Q9NV70), the log2 fold change was 0.019.

On to EEFSEC (UniProt P57772), for which the log2 fold change is -0.009.

For GGT7 (UniProt Q9UJ14), the log2 fold change was -0.056.

In the case of FLAD1 (UniProt Q8NFF5), the log2 fold change was 0.037.

DST (UniProt Q03001): the log2 fold change is -0.03.

As for EP400 isoform 5 (UniProt Q96L91), the log2 fold change is -0.021.

Turning to FDFT1 (UniProt P37268), the log2 fold change is 0.06.

On to ENGASE (UniProt Q8NFI3), for which the log2 fold change is -0.004.

For ERAL1 (UniProt O75616), the log2 fold change was -0.083.

Consider EED, A0A5F9ZI63, for which the log2 fold change is 0.009.

Regarding DUS3L (UniProt Q96G46), the log2 fold change is 0.014.

Take DUS2 (UniProt Q9NX74): the log2 fold change was -0.042.

As to FYB1 isoform 3 (UniProt O15117), the log2 fold change was -0.006.

As to FARSA (UniProt Q9Y285), the log2 fold change was 0.003.

FBRSL1, A0A3B3IRR3: the log2 fold change was -0.087.

Turning to ECI2 (UniProt O75521), the log2 fold change was -0.033.

As to FBXO22 (UniProt Q8NEZ5), the log2 fold change was 0.014.

In the case of DYNC1I2 isoform 2 (UniProt Q13409), the log2 fold change was 0.039.

As to FAM118B (UniProt Q9BPY3), the log2 fold change was -0.005.

As to GCLM (UniProt P48507), the log2 fold change is 0.021.

Turning to EMP3 (UniProt P54852), the log2 fold change is 0.144.

On to DTWD1 (UniProt Q8N5C7), for which the log2 fold change was 0.036.

For FNBP1L (UniProt Q5T0N5), the log2 fold change was 0.017.
